The source made the active and inactive calls.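 The calls were made as follows: active = RAM network inhibition above 8.4% in each of two replicates, 3 SD over the compound average; inconclusive = above 8.4% inhibition in only one replicate; inactive = 8.4% inhibition or less in each replicate.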

This assay in a line: RAM signaling pathway blockade in yeast – S. cerevisiae, Pdr1DBD-CYC8 efflux-inhibited sensitized strain, primary screen (AID 1298).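 Also: 0% = DMSO untreated cells without growth and 100% = 10 µM 1-NA-PP1 full growth; higher means more yeast growth rescued from 5-FOA killing.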 As to conditions: S. cerevisiae cbk1-as DSE1-URA3 strain, 5-FOA growth OD615, 2 d; at 50 µM; active compounds read high.
Regarding `CCOc1ccc(-n2c(Cc3cc(=O)[nH]c(=O)[nH]3)nnc2SCC(=O)NC2CCCC2)cc1`, the RAM network inhibition was -0.37% (inactive). In the case of `Cc1cccc(CSc2nnc(-c3ccccn3)n2N)c1` it was 0.89% (inactive). The value for `CC1(C)C(c2ccc(Cl)cc2)=[N+]([O-])C2(CCCC/C2=N\O)N1O` (centres undefined) was 6.93% (inactive); that for `COc1ccc(OCc2nnc3n2N=C(c2ccc(OC)cc2)CS3)cc1` was 7.82% (inactive); that for `COc1ccc(-c2ccc(=O)n(CC(=O)N3CCN(c4ccccc4OC)CC3)n2)cc1` was 7.61% (inactive).

Consider `CC(C)=CC1C(C(=O)Nc2ccc(Br)cn2)C1(C)C` (centres undefined), for which the RAM network inhibition was 4.66% (inactive). On to `Cc1ccc(-n2c(C)cc(C(=O)OCC(=O)N(C)C3CCS(=O)(=O)C3)c2C)cc1` (centres undefined), for which the RAM network inhibition is 8.11% (inactive).

With `CC(C)Cc1ccc(C#N)c(SCC(N)=O)n1`, the RAM network inhibition is 3.19% (inactive). In the case of `Cc1csc2nc(CNS(=O)(=O)N(C)C)cn12` it was 0.05% (inactive). The value for `CN(C)c1ccc(NC(=O)c2cccc(N3C(=O)CCC3=O)c2)cc1` was 4.75% (inactive).

As for `Cn1c(Cn2c(=O)sc3ccccc32)nnc1SCc1cccnc1`, the RAM network inhibition is 5.33% (inactive).

Consider `CCCn1c(=S)[nH]c2cc(C(=O)NCC3CCCO3)ccc2c1=O` (centres undefined), for which the RAM network inhibition was 2.81% (inactive). In the case of `O=C(Nc1nnc(-c2ccc3c(c2)OCCO3)o1)c1ccc(Cc2ccccc2)cc1` it was 4.3% (inactive); in that of `COc1ccccc1OCC(=O)NC1CCCCCC1`, 0.78% (inactive); in that of `COc1cccc(-n2c(=O)[nH]cc(C(=O)Nc3ccc(NC(C)=O)cc3)c2=O)c1`, 4.32% (inactive). In the case of `CCCC1(C(=O)O)NC(c2ccccc2O)C2C(=O)N(c3cccc(Cl)c3)C(=O)C21` (centres undefined) it was 0.05% (inactive). The value for `CCCC(=O)NCCCCNC(=O)CCC` was 4.07% (inactive); that for `CCc1ccccc1NC1c2ccccc2C(=O)N1Cc1ccco1` (centres undefined) was 3.95% (inactive); that for `CC(C)C(NS(=O)(=O)c1ccc2c(c1)oc(=O)n2C)C(=O)N1CCN(c2ccccc2F)CC1` (centres undefined) was 4.04% (inactive).

As to `CC1(C)NC(C)(C)c2nonc2/C1=N\O`, the RAM network inhibition is -0.43% (inactive). For the molecule `CC(C)NS(=O)(=O)c1ccc2c(c1)oc(=O)n2C`, the RAM network inhibition was 0.91% (inactive). As for `CCn1c(SCC(=O)Nc2nnc(C)s2)nc2c(c1=O)SC(C)C2` (centres undefined), the RAM network inhibition was 2.04% (inactive).

For `CCOc1ccccc1N1C(=O)CC(Nc2ccc(N3CCOCC3)cc2)C1=O` (centres undefined), the RAM network inhibition is 5.11% (inactive). In the case of `COc1ccc(-n2nnc3c(=O)n(CC(=O)OCc4ccccc4)cnc32)cc1` it was 6.18% (inactive); in that of `O=C(Cn1cc2c(n1)CCCC2)NCc1cccc(Cl)c1`, 3.09% (inactive). The value for `Cc1cc2cc(CNC(=O)Cc3cccs3)ccc2n1C` was 8.91% (inactive); that for `c1ccc(-c2noc(CN3CCN(c4ccccc4)CC3)n2)cc1` was 3.29% (inactive); that for `O=C(CC1Sc2ncnn2C1=O)Nc1ccc(Br)cc1` (centres undefined) was 5.71% (inactive). In the case of `COc1ccc(C2NC(=O)NC(O)(C(F)(F)F)C2C(=O)c2ccc(C)cc2)cc1` (centres undefined) it was -1.03% (inactive); in that of `Cc1c(C(=O)Nc2ccc(F)cc2)oc2ccc(S(=O)(=O)N3CCCC3)cc12`, 3% (inactive). For the molecule `O=C(Nn1nnnc1Nc1ccccc1)C12CC3CC(CC(C3)C1)C2`, the RAM network inhibition was 4.63% (inactive). In the case of `Cn1c(=O)n(C)c2cc(CN3C(=O)OC(C)(C)C3(C)O)ccc21` (centres undefined) it was 4.45% (inactive); in that of `CCOC(=O)N1CCC(NC(=O)CS(=O)(=O)Cc2nc(-c3ccc(C)cc3)oc2C)CC1`, 0.36% (inactive). In the case of `COc1ccc(O)c(C(=O)c2cnn(C(=O)c3cc(C)oc3C)c2)c1` it was 1.5% (inactive); in that of `Cn1nnnc1SCc1ccc(F)cc1`, 2.61% (inactive); in that of `O=C(Nc1ccccc1Cl)N1CCN(c2ccc3nnc(-c4ccccc4)n3n2)CC1`, 2.07% (inactive).

Turning to `Cc1nc2sc(C(c3cccs3)N3CCN(Cc4ccccc4)CC3)c(O)n2n1` (centres undefined), the RAM network inhibition was 4.97% (inactive). In the case of `COc1ccc(Cc2nnc(-c3cccc(C)c3)o2)cc1OC` it was 7.99% (inactive); in that of `COc1ccc(NC(=O)CN(c2cc(C)cc(C)c2)S(=O)(=O)c2c(C)n[nH]c2C)cc1`, 5.46% (inactive).
